The source of these data is PubChem BioAssay (NCI).

What all share (assay): NCI-60 one-dose screen, 48 h (100 = growth as untreated, 0 = no growth, -100 = all killed)
What all share (details): 10 µM unless noted

The subject of assay [1] is MOLT-4 leukemia.
The subject of assay [2] is SR leukemia.
In assay [3] the test system is RPMI-8226 leukemia.
Assay [4] deals with OVCAR-8 ovarian.
Assay [5] concerns OVCAR-5 ovarian.
The test system of assay [6] is OVCAR-4 ovarian.
The test system of assay [7] is SK-OV-3 ovarian.
Assay [8] has as its system IGROV1 ovarian.
The test system of assay [9] is OVCAR-3 ovarian.
Assay [10] relates to HS 578T breast.
Assay [11] relates to NCI/ADR-RES ovarian.
Assay [12] has as its system BT-549 breast.
In assay [13] the test system is MDA-MB-435 melanoma.
The test system of assay [14] is SW-620 colon.
The subject of assay [15] is MCF7 breast.
Assay [16] deals with HCT-116 colon.
For assay [17], the system named is HCC-2998 colon.
The test system of assay [18] is KM12 colon.
Assay [19] deals with T-47D breast.

Values joined by “and” are separate entries in the source; they are usually repeats but may differ in a detail not shown here. Equal values may be shown once. The panel holds about 83,000 compounds, 20% with a hit somewhere; the sample as a whole holds those more often.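 Each cell line was grown in a 96-well plate and treated with one concentration of compound for 48 hours. Values below 10 were considered active.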 Unmarked numbers belong to inactive results. Active and inactive are the calls of the source.

With `Cc1cc(N)ccc1N`, the growth in [1] was 107%; in assay [2], 110%; in [3], 77%; in assay [4], 96.1%; in [5], 96%; in assay [6] it was 104%. Besides, the growth in assay [7] was 99.9%; in [8], 108%; in assay [9], 102%; in assay [10], 104%; in assay [11] it was 105%; in [12], 90.4%. Further, the growth was 116% in assay [13]; 96.6% in assay [14]; 92.2% in assay [15]; 91.8% in assay [16]; 93.2% in assay [17]; 104% in assay [18].
`Oc1ccccc1C=NCCN=Cc1ccccc1O.[Fe]`: the growth in assay [1] was 30.7%; in assay [2], 73.2%; in [3] it was 88.6%; in [4], 84.7%; in assay [6], 117%; in assay [7] it was 101%. The growth in assay [8] is 71.2%; in assay [9] it was 112%; in assay [10], 77.3%; in assay [11], 104%; in [19], 97.7%; in assay [12] it was 110%. The growth was 31.1% in assay [13]; 66.1% in [14]; 70.4% in assay [15]; 77% in assay [16]; 111% in assay [17]; 93% in assay [18].
On to `Cc1ccc(NC2=N[C@]34CC(=O)CC[C@]3(C)[C@H]3CC[C@]5(C)C(=O)CC[C@H]5[C@@H]3C[C@@H]4S2)c(C)c1`, for which the growth in assay [1] was -0.311% (active); in assay [2], -0.627% (active); in assay [3], -3.52% (active); in [4] it was 31.7%; in [6], 59.6%; in assay [7] it was 78.5%. The growth is 17.7% in assay [8]; -6.33% (active) in [9]; 45.3% in assay [10]; 53.4% in [11]; 41.8% in assay [19]; 2.85% (active) in assay [12]. The growth was 16.9% in [13]; 4.35% (active) in assay [14]; -27.3% (active) in assay [16]; 84.5% in [17]; 44.5% in assay [18].
`CN(C)[C@@H]1C(=O)C(C(N)=O)=C(O)[C@@]2(O)C(=O)C3=C(O)c4c(O)ccc(Cl)c4[C@@](C)(O)[C@H]3C[C@@H]12`: the growth is 99.5% and 121% in assay [1]; 87.9% and 82.8% in [2]; 87% and 91.1% in assay [3]; 98.7% and 91.7% in assay [4]; 98.3% and 98.6% in assay [6]; 90.3% and 95.8% in [7]. Besides, the growth in assay [8] is 78.7% and 87.2%; in assay [9], 112% and 102%; in [10], 94.7% and 91.7%; in assay [11], 104% and 109%; in assay [19], 91.5% and 97.7%; in assay [12], 87.6%. The growth in assay [13] is 99.6% and 103%; in assay [14] it was 101% and 97.7%; in [15], 94.8% and 86.8%; in assay [16], 81.4% and 102%; in assay [17], 92.2% and 125%; in assay [18], 94.7% and 102%.
In the case of `C(=NC1CCCCC1)=NC1CCCCC1`, the growth is 101% and 86.1% in assay [1]; 89.5% and 83.7% in assay [2]; 97.6% and 50% in assay [3]; 124% and 77.4% in assay [4]; 107% and 59.9% in assay [6]; 109% and 91.6% in assay [7]. In addition, the growth in assay [8] was 108% and 88.4%; in assay [9], 117% and 73%; in assay [10], 91.8%; in assay [11], 111% and 75.5%; in [19], 104% and 14.6%; in [12] it was 113% and 91.1%. In addition, the growth was 101% and 88.4% in assay [13]; 106% and 88.6% in assay [14]; 100% and 87.2% in [15]; 93.6% and 81.4% in assay [16]; 105% and 87.7% in assay [17]; 109% and 95.7% in [18].
For the compound `O=S(OO)c1cc(Cl)c(O)c(Cl)c1` (configuration not stated), the growth in [1] is 103%; in [2], 95.1%; in [3], 99.9%; in assay [4], 101%; in assay [6], 89.9%; in assay [7] it was 103%. Also, the growth is 104% in assay [8]; 114% in [9]; 104% in assay [10]; 101% in assay [11]; 87.6% in assay [19]; 89.1% in assay [12]. For the same compound, the growth in assay [13] was 97.1%; in assay [14], 98.3%; in assay [15] it was 78.6%; in assay [16] it was 105%; in assay [17], 95.5%; in assay [18] it was 108%.
Consider `CN1[C@@H](CC(=O)c2ccccc2)CCC[C@H]1CC(=O)c1ccccc1`, for which the growth in [1] is 111%; in assay [2], 111%; in [3] it was 120%; in assay [4], 93.3%; in assay [5], 101%; in [6] it was 107%. Further, the growth in [7] was 117%; in [8], 26.5%; in [9] it was 101%; in assay [10], 83%; in assay [11] it was 99%; in assay [19], 103%. Moreover, the growth was 97.5% in [13]; 112% in assay [14]; 93.3% in assay [15]; 101% in [16]; 126% in assay [17]; 110% in assay [18].
As for `CN(C)c1ccc(N)cc1`, the growth in assay [1] is 100% and 63.4%; in assay [2], 99% and 33.6%; in assay [3] it was 93.6% and 21%; in [4] it was 93.7% and 30.2%; in assay [6] it was 97.6% and 39.6%; in assay [7], 90% and 70.4%. In addition, the growth in [8] is 94.5% and 61.8%; in assay [9], 106% and 32.4%; in assay [10], 100% and 54.5%; in [11] it was 104% and 85.3%; in assay [19], 90.7% and 28.5%; in assay [12], 107% and 72%. The growth is 107% and 43.4% in assay [13]; 99.1% and 65.6% in assay [14]; 87.7% and 30.5% in [15]; 117% and 14.8% in assay [16]; 107% and 34.7% in assay [18].
